Hits are enriched below; roughly 4.6% of the tested compounds scored in any of these assays.
TRHR ag: activates the human TRH receptor; P34981; TRHR cells, calcium flux fluo-8, FDSS agonist mode; activation, % at 2 µM; 360,000 compounds, 0.18% hits; note: 0% is about no effect
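Read-out: compound-evoked intracellular calcium rise in TRHR cells, fluo-8 dye, kinetic FDSS fluorescence at 1 s/cycle following a 10-cycle baseline. Cells cultured overnight before dye loading (30 min–1.5 h, RT).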
D1 ag: activates the human D1 dopamine receptor; P21728; HEK293 T-REx D1 cells, calcium flux, agonist mode; activation, % at 2 µM; 360,000 compounds, 1% hits; AID 504660; note: 0% is about no effect
Target sequence (P21728 whole entry, looked up): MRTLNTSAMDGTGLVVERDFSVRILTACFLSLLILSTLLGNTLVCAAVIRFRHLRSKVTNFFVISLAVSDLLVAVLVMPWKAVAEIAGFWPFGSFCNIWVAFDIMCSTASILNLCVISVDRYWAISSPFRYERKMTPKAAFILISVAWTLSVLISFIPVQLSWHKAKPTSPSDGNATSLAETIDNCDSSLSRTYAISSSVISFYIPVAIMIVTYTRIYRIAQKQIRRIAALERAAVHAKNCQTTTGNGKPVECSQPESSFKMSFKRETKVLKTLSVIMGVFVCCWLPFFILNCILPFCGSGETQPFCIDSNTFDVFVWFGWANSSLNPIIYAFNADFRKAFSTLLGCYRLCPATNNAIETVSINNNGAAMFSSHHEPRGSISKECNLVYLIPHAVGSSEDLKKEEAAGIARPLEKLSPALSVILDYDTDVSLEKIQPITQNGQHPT
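Tetracycline-induced HEK293 TREx D1 cells, force-coupled to calcium signalling, were dye-loaded with a no-wash calcium kit. Compound was pin-added after a 10 s baseline. Fluorescence was read kinetically at 1 cycle/s for 180 s, with calcium rises flagged as agonism.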
D1 PAM: human D1 dopamine receptor positive modulation; P21728; HEK293 TREx D1 cells, calcium flux, dopamine EC20 potentiation; potentiation, % at 10 µM; 360,000 compounds, 0.036% hits; AID 504651; in the data active = potentiation above about 30%; note: 0% is about no effect
D1 antag: human D1 dopamine receptor antagonism; activity change, negative = inhibition, % at 10 µM; 360,000 compounds, 3.2% hits; HEK293 TREx D1 cells, calcium flux, dopamine EC80; stronger effect = lower value; P21728; AID 504652; in the data active = activity change below about -30%; note: % is set by controls: 0 for no effect and ±100 for the full control effect
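Tetracycline-induced HEK293 Trex D1 cells, force-coupled to calcium, dye-loaded; compounds added and read 180 s, then EC80 dopamine added and calcium flux tracked kinetically another 180 s.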
TRHR enhancer: TRH receptor (human) allosteric enhancement; TRHR cells, fluo-8 calcium fluorescence, EC20 TRH enhancement; enhancement, % at 2 µM; P34981; 360,000 compounds, 0.66% hits; in the data active = enhancement above about 30%; note: 0% is about no effect
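TRHR-expressing cells loaded with fluo-8 calcium dye were read kinetically (ex 480/em 530) during compound addition, then stimulated with an EC20 of TRH (10 nM final). Enhancement of the Gq-mediated intracellular calcium response was scored.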
Numbers without * were called inactive; ! = not confirmed by another sample. Cut-off read from the data, not from the text of the source, unless noted: active = activation above about 30%; inactive = the rest.

SMILES	TRHR ag	D1 ag	D1 PAM	D1 antag	TRHR enhancer
O=C(CSc1ncn[nH]1)Nc1ccccc1C(=O)O	0	0	0	8	-7
CCCc1nc2ccccc2n1CCOc1ccccc1	0	21	-21	-49*	-7
COc1ccc(Br)cc1S(=O)(=O)N(CC(=O)N1CCN(C)CC1)c1ccccc1	0	4	5	9	1
CCC1CCCCN1CCCNC(=O)c1cn(CC)c2ccc(S(=O)(=O)N(C)C3CCCCC3)cc2c1=O (stereo not given)	0	0	-4	-38*!	7
Cc1ccc2c(c1)C(=O)CC1(CCC(C(C)(C)C)CC1)O2 (stereo not given)	0	4	-2	-31*	-1
Cc1noc(C)c1S(=O)(=O)N(CC(=O)NCc1ccccc1)c1ccc(C(C)C)cc1	1	5	-1	10	-16
CC(Oc1ccc(Cl)cc1Cl)C(=O)NCCN1CCOCC1 (stereo not given)	-1	4	-8	16	0
CCn1c(C(Cc2ccccc2)NC(=O)COC)nc2ccccc21 (stereo not given)	0	-3	-8	-30*	-7
O=C(c1cc(COc2c(F)cccc2F)on1)N1CCC(c2ccncc2)CC1	-1	12	-2	-10	7
O=C(Cn1cc(CN(Cc2ccccc2)Cc2ccccc2)nn1)Nc1cc(C(F)(F)F)ccc1Cl	-2	6	-3	-21	0
Cc1ccc(Cl)cc1N1CCN(S(=O)(=O)c2cn(C)cn2)CC1	-1	13	-4	-35*	0
CCOC(=O)C1=C(CS(=O)(=O)c2ccc(C(C)(C)C)cc2)NC(=O)NC1c1cccc(OC)c1 (stereo not given)	0	0	4	5	-9
CCN(Cc1ccccc1)C(=O)CN1C(=O)COc2ccc(S(=O)(=O)N3CCOCC3)cc21	0	0	-3	1	8
CC1CCN(CCCCOc2ccc(C(C)(C)C)cc2)CC1	2	41*	-7	-4	-3
O=C(Cn1cc(C(=O)c2ccncc2)c(=O)c2cc(F)ccc21)Nc1ccc(Cl)cc1	0	0	5	-4	3
Cc1cccc(CN2CCN(CC(=O)Nc3c(C)cccc3C)S2(=O)=O)c1	36*	5	4	3	0
CCc1c(C)nc2nc(SCc3ccccc3Cl)[nH]n2c1=O	0	7	-9	-43*	7
CNC(=O)/C(C#N)=C/c1cn(CC(=O)NCc2ccco2)c2ccccc12	0	-3	2	-10	5
CCOc1ccccc1NC(=O)N(C)CCc1c(C)nn(CC)c1C	-2	1	1	-7	3
NNC(=O)c1ccc(N2CCc3ccccc32)c([N+](=O)[O-])c1	0	1	-2	-33*	-4
CC(=O)Nc1ccc(NC(=O)CCC(=O)OCC(=O)c2cccc([N+](=O)[O-])c2)cc1	1	3	-2	-67*	1
COc1cccc(NC(=O)CN(Cc2ccccc2)S(=O)(=O)c2ccc3nc(C)sc3c2)c1	-1	21	-7	-45*	7
O=C(N/N=C/c1ccco1)C1(O)c2ccccc2-c2ccccc21	0	1	-1	12	-1
COc1cc(OC)cc(C(=O)Nc2cc(-c3nc4cccnc4s3)ccc2C)c1	0	2	6	13	-5
O=C(Cn1ncn2cccc2c1=O)NCc1cccc(Br)c1	0	1	0	2	1
SMILES	TRHR ag	D1 ag	D1 PAM	D1 antag	TRHR enhancer
O=c1[nH]c(CN2CCN(c3ncccn3)CC2)nc2c(Br)cc(Br)cc12	1	6	-8	-6	30*
Cc1c(NC(=O)CSc2nnnn2C)c(=O)n(-c2ccccc2)n1C	0	2	13	-35*	-6
Cc1cc(O)ccc1C1(c2ccc(O)cc2C)OC(=O)c2ccccc21	0	9	0	5	6
Cc1ccc(C)c(N2CCN(S(=O)(=O)c3ccc4[nH]c(=O)ccc4c3)CC2)c1	-1	4	-4	-11	-3
CCOC(=O)c1cccc(NS(=O)(=O)c2cc(-c3cnc(C4CC4)o3)ccc2C)c1	-1	4	1	6	3
CCCCCC(=O)Nc1cccc(C2=NOC3(C2)C[C@H](C(N)=O)N(C(=O)CCCCC)C3)c1 (stereo not given in full)	0	0	4	5	2
O=C(NC(=S)NCc1cccnc1)c1cc2ccccc2o1	0	6	2	-3	-4
Cc1c(C(=O)Nc2nnc(C(F)(F)F)s2)oc2ccccc12	-1	10	0	-38*	6
Cc1ccc(S(=O)(=O)N2CCC(=O)N(CCOC(=O)Nc3cccc(Cl)c3)CC2)cc1	0	3	-5	-31*	-5
CCOc1cc2c(cc1/C=C/c1noc(C)c1[N+](=O)[O-])OC(C)C2 (stereo not given)	97*	74*	6	-17	5
CCOc1ccc(N(CC(=O)Nc2cccc(F)c2)S(=O)(=O)c2c(C)noc2C)cc1	1	5	-4	-34*	7
CC(C)c1ccc(OCc2ccc(C(=O)N(C)C)o2)cc1	0	10	-3	-32*	0
CCOc1nc(C)ccc1-c1noc(CC)n1	1	3	-2	-38*	-4
CN(C)c1ccc(/C=C(\C#N)c2ccccc2)cc1	0	1	-4	-4	0
COc1cc2ccccc2cc1C(=O)Nc1ccc(N2CCN(C(=O)C(C)C)CC2)cc1	1	12	-2	-29	4
COc1ccccc1N1CCN(C(=O)c2ccco2)CC1	1	2	-5	0	31*
O=C(NCCCN1CCN(c2ccccc2)CC1)c1sc2ncccc2c1-n1cccc1	-1	0	-5	-22	0
COc1ccc2c(c1)C(C)=CC(C)(C)N2S(=O)(=O)c1ccc(NC(C)=O)cc1	3	11	-1	1	4
CC(C)c1c(C(=O)N/N=C/c2ccsc2)nnn1-c1nonc1N	2	39*	19	28	18
Cc1cc(OCc2cc(C(=O)N3CCN(C)C(=O)[C@@H]3C)no2)cc(C)c1Cl	0	23	-7	-31*	4
Cc1ccc(C(=O)OCC(=O)Nc2cc(S(=O)(=O)N3CCOCC3)ccc2C)cc1	1	2	-5	3	4
O=c1c2cccc3c(N4CCOCC4)ccc(c32)c2nc3ccccc3n12	51*	72*	1	-18	3
O=C1NC(=Nc2ccccc2)/C(=C/c2ccco2)S1	1	6	-11	-37*	-4
COc1ccc(Cc2nnc(NC(=O)CSc3ccc(C)cc3)s2)cc1OC	0	224*	6	-1	9
